Test [1] is described as follows: qHTS for Inhibitors of the Functional Ribonucleoprotein Complex (vRNP) of Lassa (LASV) Arenavirus: LASV Primary Screen - GLuc reporter signal (AID 1347082; calls by dose curve; tested in HEK293 reporter line; also: % is scaled to controls: 0 for no effect and ±100 for the full control effect; nearly all actives have a fitted effect of over 60% in size). (In qHTS, concentration-response curves come from the screen itself.)
Test [2] can be described thus: qHTS for Inhibitors of the Functional Ribonucleoprotein Complex (vRNP) of Lassa (LASV) Arenavirus: Viability assay - alamar blue signal for LASV Primary Screen (AID 1347083; calls by dose curve; tested in HEK293 reporter line; also: % is scaled to controls: 0 for no effect and ±100 for the full control effect; nearly all actives have a fitted effect of over 80% in size).
Test [3] can be described thus: qHTS for Inhibitors of the Functional Ribonucleoprotein Complex (vRNP) of Lymphocytic Choriomeningitis Arenaviruses (LCMV): Viability assay - alamar blue signal for LCMV Primary Screen (AID 1347085; calls by dose curve; tested in HEK293 reporter line; also: % is scaled to controls: 0 for no effect and ±100 for the full control effect; nearly all actives have a fitted effect of over 80% in size).
The target in test [4] is Nucleoprotein (Lymphocytic choriomeningitis virus (strain Armstrong)) (UniProt P09992). As to the kind of experiment: qHTS for Inhibitors of the Functional Ribonucleoprotein Complex (vRNP) of Lymphocytic Choriomeningitis Arenaviruses (LCMV): LCMV Primary Screen - GLuc reporter signal (AID 1347086). Also: % is scaled to controls: 0 for no effect and ±100 for the full control effect; nearly all actives have a fitted effect of over 70% in size.
Test [5] is described as follows: Primary qHTS for inhibitors of SARS-S pseudo-typed particle cell entry (AID 1479145). Also: nearly all actives have a fitted effect of over 45% in size. As to activity change, negative = inhibition: % is scaled to controls: 0 for no effect and ±100 for the full control effect.
Test [6] in a line: Primary qHTS for Huh7 cytotoxicity: counterscreen for inhibitors of MERS-S pseudotyped particle cell entry (AID 1479147). The note with it: outcome: dose series up to 57.1 µM unless noted.
Test [7] can be described thus: Primary qHTS for inhibitors of MERS-S pseudo-typed particle cell entry (AID 1479149). Also: nearly all actives have a fitted effect of over 60% in size. As to activity change, negative = inhibition: % is scaled to controls: 0 for no effect and ±100 for the full control effect.
Test [8] is described as follows: Primary qHTS for Vero E6 cytotoxicity: counterscreen for inhibitors of SARS-S pseudo-typed particle cell entry (AID 1479150). The note with it: outcome: dose series up to 57.1 µM unless noted.
Test [9] is described as follows: Cytotoxicity counterscreen for inhibitors of SARS-CoV-2 cell entry (AID 1645845). Also: nearly all actives have a fitted effect of over 50% in size. In a few lines:
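HEK293-ACE2 cells (Expi293F stably expressing human ACE2) seeded overnight, then compound for 1 h plus 48 h at 37C. Viability as ATP content by luminescence; normalized to wells with cells and media-only wells.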
For orientation: The purpose of a counterscreen is to sort out artefacts and off-target activity.

Test [10] is described as follows: Primary qHTS to identify inhibitors of SARS-CoV-2 cell entry (AID 1645846). Also: nearly all actives have a fitted effect of over 45% in size. To be noted: activity change, negative = inhibition: at 57.1 µM (top of the series) unless noted. In a few lines:
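HEK293-ACE2 (Expi293F, stable hACE2), 1500 cells/well, o/n 37C; cpd 23 nL pin, 1 h; MLV-PP w/ SARS-CoV-2-S (Wuhan-Hu-1, Δ19 C-term); 48 h 37C; Bright-Glo luminescence; normalized vs S-PP and bald PP.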

For test [11], the target named is Alpha-galactosidase (Coffea arabica) (UniProt Q42656). As to the kind of experiment: Counterscreen for Glucocerebrosidase Inhibitors: qHTS Assay for Coffee Bean alpha-Galactosidase at pH 4.5 (AID 957; active = well fitted curve in the direction sought with a large enough effect; an effect the other way counts as inactive or inconclusive;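 also: plate controls were enzyme alone for no effect and no enzyme for full effect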). In short, it runs like this:
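Coffee bean enzyme (2 nM) with 80 uM 4-methylumbelliferyl alpha-D-galactopyranoside in 50 mM citric acid, 0.005% Tween-20, pH 4.5, 20 min at room temperature; compounds 0.7 nM–77 uM. Stopped at pH 10, fluorescence 365/440 nm; AC50 from Hill fits.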

Test [12] shares this target. Put plainly: Counterscreen for Glucocerebrosidase Inhibitors: qHTS Assay for Coffee Bean alpha-Galactosidase at pH 5.9 (AID 998; active = well fitted curve in the direction sought with a large enough effect; an effect the other way counts as inactive or inconclusive;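 also: plate controls were uninhibited enzyme for no effect and no-enzyme basal signal for full effect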). In a few lines: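 Green coffee bean enzyme (2 nM) with 4-methylumbelliferyl alpha-D-galactopyranoside (80 uM) in 50 mM citric acid, 0.005% Tween-20, pH 5.9, 20 min at room temperature; compounds 0.7 nM–77 uM. Stopped at pH 10, fluorescence Ex365/Em440; Hill-fit AC50.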

Test [13] is described as follows: Validation screen for inhibitors of Lassa infection (AID 463096). Also: % is scaled to controls: 0 for no effect and ±100 for the full control effect.
Test [14] is described as follows: Inducers of the Endoplasmic Reticulum Stress Response (ERSR) in human glioma: Validation (AID 504836; active = well fitted curve in the direction sought with a large enough effect; an effect the other way counts as inactive or inconclusive; also: 0% is about no effect). In short, it runs like this: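 Stably transfected U87-MG glioma cells carrying a GRP78-based luciferase sensor; 16 h compound incubation. Luminescence end-point read 10 min after Bright-Glo addition at room temperature.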
Test [15] is described as follows: qHTS for inhibitors of Rabies Virus screened against the NCATS CANVASS Library (AID 1347402). Also: 0% is about no effect.

Several values for one entry are separate records, joined by “and”; a condition that tells them apart may be missing. Equal values may be shown once. Records with an inconclusive call do not appear. Activity calls are given as the source filed them. Unless noted, calls follow the shape of the full dose curve.

Nucleoprotein (Lymphocytic choriomeningitis virus (strain Armstrong)), sequence (P09992 whole entry, looked up): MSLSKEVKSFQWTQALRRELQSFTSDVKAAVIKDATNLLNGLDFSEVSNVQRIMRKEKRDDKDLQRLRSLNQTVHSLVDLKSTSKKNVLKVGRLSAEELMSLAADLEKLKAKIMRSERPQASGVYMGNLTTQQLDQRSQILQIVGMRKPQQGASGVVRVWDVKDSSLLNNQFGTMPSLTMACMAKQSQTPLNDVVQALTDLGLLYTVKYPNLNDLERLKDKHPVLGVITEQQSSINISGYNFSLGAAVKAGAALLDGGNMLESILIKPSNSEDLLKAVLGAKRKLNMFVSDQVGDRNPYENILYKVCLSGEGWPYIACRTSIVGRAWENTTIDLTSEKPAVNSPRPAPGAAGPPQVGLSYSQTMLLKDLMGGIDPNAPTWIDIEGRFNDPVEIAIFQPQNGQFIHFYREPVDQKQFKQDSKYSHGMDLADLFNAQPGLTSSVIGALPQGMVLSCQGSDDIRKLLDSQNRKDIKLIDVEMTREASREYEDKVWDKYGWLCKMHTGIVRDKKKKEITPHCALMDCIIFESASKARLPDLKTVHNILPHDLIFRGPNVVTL
Alpha-galactosidase (Coffea arabica), sequence (Q42656 whole entry, looked up): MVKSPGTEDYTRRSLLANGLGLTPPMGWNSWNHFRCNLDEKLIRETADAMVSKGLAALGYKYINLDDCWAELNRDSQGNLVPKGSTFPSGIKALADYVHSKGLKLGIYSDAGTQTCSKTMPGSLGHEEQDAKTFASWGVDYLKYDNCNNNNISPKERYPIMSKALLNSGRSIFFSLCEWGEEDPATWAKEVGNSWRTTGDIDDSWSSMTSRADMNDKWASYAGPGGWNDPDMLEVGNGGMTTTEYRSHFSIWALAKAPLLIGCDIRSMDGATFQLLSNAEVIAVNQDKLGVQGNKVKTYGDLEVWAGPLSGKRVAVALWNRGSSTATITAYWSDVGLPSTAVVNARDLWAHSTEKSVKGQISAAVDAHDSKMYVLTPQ

On to `C[C@@H](O)[C@H]1C(=O)N2C(C(=O)OCOC(=O)C(C)(C)C)=C(SC3CN(C4=NCCS4)C3)[C@H](C)[C@H]12`, for which the Potency entry in [1], in test [2], in test [3], in [4], in [5] and in test [7] was “inactive” throughout. Moreover, the Potency entry in test [9] is “inactive”. The call in test [6] and in [8] was inactive.
`CCN(C(=O)c1c(O)c2c(Cl)cccc2n(C)c1=O)c1ccccc1`: the Potency result in test [1], in [2], in test [3], in test [4], in [5] and in [7] was “inactive” in each case. For the same compound, the Potency result in test [9] is “inactive”. Besides, the outcome in [6] and in test [8] was inactive. Also, the activity change, negative = inhibition in test [10] is -55.1% and -33%.
For the compound `CC(/C=C/C=C(\C)C(=O)O[C@@H]1O[C@H](CO[C@@H]2O[C@H](CO)[C@@H](O)[C@H](O)[C@H]2O)[C@@H](O)[C@H](O)[C@H]1O)=C\C=C\C=C(C)\C=C\C=C(/C)C(=O)O[C@@H]1O[C@H](CO[C@@H]2O[C@H](CO)[C@@H](O)[C@H](O)[C@H]2O)[C@@H](O)[C@H](O)[C@H]1O`, the Potency entry in test [1], in test [2], in test [3], in test [4], in test [5] and in [7] was “inactive” each time. The Potency result in test [9] is “inactive”. Moreover, the compound was classed as inactive in test [6] and in [8]. Further, the activity change, negative = inhibition in test [10] is -12.5%.
With `O=C(O)Cc1c[nH]c2ccc(O)cc12`, the call in test [11], in test [12], in [14] and in test [15] was inactive. Also, the Potency result in test [13], in test [1], in test [2], in test [3] and in test [4] was “inactive” each time.

Source of the values: PubChem BioAssay (NCATS).
